Measured values from PubChem BioAssay (NCATS).
Records with an inconclusive call do not appear. Activity calls are given as the source filed them. The call rests on the fitted dose curve; in most records, active means well fitted curve in the direction sought with a large enough effect; inconclusive means small, poorly fitted or top-dose-only effect, or another doubt; inactive means no such curve, though single readings can be large; an effect the other way counts as inactive or inconclusive.

Experiments:
[1] = Quantitative High-Throughput drug screen in 47 multiple myeloma cell lines against the NCATS MIPE library collection: KHM11_PLB cell viability assay (AID 1918962); further: nearly all actives have a fitted effect of over 35% in size
Summary of the method: (§1)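 Viability readout: CellTiter-Glo luminescence following 5 min room-temperature incubation with reagent. Prior exposure: 48 h, 37C, humidified 5% CO2, 500 cells per well.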

[2] = Quantitative High-Throughput drug screen in 47 multiple myeloma cell lines against the NCATS MIPE library collection: JIM3_ECACC cell viability assay (AID 1918963; further: nearly all actives have a fitted effect of over 35% in size)
Summary of the method: as §1

[3] = Quantitative High-Throughput drug screen in 47 multiple myeloma cell lines against the NCATS MIPE library collection: JIM1_ECACC cell viability assay (AID 1918964)
Summary of the method: (§2)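 We plated 500 myeloma cells per well, pinned in MIPE 4.0 compounds, and incubated for 48 hours at 37C. ATP was then quantified with CellTiter-Glo, with DMSO and media-only wells defining 100% and 0%.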

[4] = Quantitative High-Throughput drug screen in 47 multiple myeloma cell lines against the NCATS MIPE library collection: INA6_PLB cell viability assay (AID 1918965; further: nearly all actives have a fitted effect of over 55% in size)
Summary of the method: (§3)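 Approved and investigational drugs from MIPE 4.0 were added by pin tool to 500 cells per well. After 48 hours at 37C, ATP-based CellTiter-Glo luminescence indicated remaining viability.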

[5] = Quantitative High-Throughput drug screen in 47 multiple myeloma cell lines against the NCATS MIPE library collection: JJN3_DSMZ cell viability assay (AID 1918966; further: nearly all actives have a fitted effect of over 50% in size)
Summary of the method: as §2

[6] = Quantitative High-Throughput drug screen in 47 multiple myeloma cell lines against the NCATS MIPE library collection: H1112_PLB cell viability assay (AID 1918967; further: nearly all actives have a fitted effect of over 30% in size)
Summary of the method: as §2

[7] = Quantitative High-Throughput drug screen in 47 multiple myeloma cell lines against the NCATS MIPE library collection: Karpas25_ECACC cell viability assay (AID 1918968; further: nearly all actives have a fitted effect of over 35% in size)
Summary of the method: as §2

[8] = Quantitative High-Throughput drug screen in 47 multiple myeloma cell lines against the NCATS MIPE library collection: KMS27_JCRB cell viability assay (AID 1918970); further: nearly all actives have a fitted effect of over 30% in size
Summary of the method: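 Viability inhibition screen, 48 h compound exposure, luminescent ATP read-out.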

[9] = Quantitative High-Throughput drug screen in 47 multiple myeloma cell lines against the NCATS MIPE library collection: KMS12BM_JCRB cell viability assay (AID 1918971); further: nearly all actives have a fitted effect of over 35% in size
Summary of the method: (§4)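 CellTiter-Glo luminescence (ATP) after 48 h compound exposure, 37C/5% CO2; 500 cells/well; MIPE 4.0 approved/investigational drugs pinned in; DMSO = 100%, media only = 0% viability.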

[10] = Quantitative High-Throughput drug screen in 47 multiple myeloma cell lines against the NCATS MIPE library collection: KMS21BM_JCRB cell viability assay (AID 1918974); conditions: ATP luminescence, 48 h; viability: at 45.8 µM (top of the series) unless noted
Summary of the method: as §2

[11] = Quantitative High-Throughput drug screen in 47 multiple myeloma cell lines against the NCATS MIPE library collection: KMS26_JCRB cell viability assay (AID 1918975); further: nearly all actives have a fitted effect of over 45% in size
Summary of the method: as §4

[12] = Quantitative High-Throughput drug screen in 47 multiple myeloma cell lines against the NCATS MIPE library collection: MMM1_PLB cell viability assay (AID 1918976); further: nearly all actives have a fitted effect of over 35% in size
Summary of the method: (§5)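 MIPE 4.0 approved/investigational drugs; 500 cells/well; 48 h 37 °C humidified 5% CO2; CTG luminescence readout; DMSO = 100%, media = 0% viability.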

[13] = Quantitative High-Throughput drug screen in 47 multiple myeloma cell lines against the NCATS MIPE library collection: NCIH929_DSMZ cell viability assay (AID 1918978); further: nearly all actives have a fitted effect of over 35% in size
Summary of the method: as §5

[14] = Quantitative High-Throughput drug screen in 47 multiple myeloma cell lines against the NCATS MIPE library collection: MM1S_ATCC cell viability assay (AID 1918980); further: nearly all actives have a fitted effect of over 45% in size
Summary of the method: as §5

[15] = Quantitative High-Throughput drug screen in 47 multiple myeloma cell lines against the NCATS MIPE library collection: MM1R_ATCC cell viability assay (AID 1918981); further: nearly all actives have a fitted effect of over 35% in size
Summary of the method: as §5

[16] = Quantitative High-Throughput drug screen in 47 multiple myeloma cell lines against the NCATS MIPE library collection: LP1_DSMZ cell viability assay (AID 1918982); further: nearly all actives have a fitted effect of over 35% in size
Summary of the method: as §5

[17] = Quantitative High-Throughput drug screen in 47 multiple myeloma cell lines against the NCATS MIPE library collection: KMS12PE_JCRB cell viability assay (AID 1918972); further: nearly all actives have a fitted effect of over 30% in size
Summary of the method: as §3

[18] = Quantitative High-Throughput drug screen in 47 multiple myeloma cell lines against the NCATS MIPE library collection: KMS20_JCRB cell viability assay (AID 1918973); further: nearly all actives have a fitted effect of over 45% in size
Summary of the method: as §2

[19] = Quantitative High-Throughput drug screen in 47 multiple myeloma cell lines against the NCATS MIPE library collection: OCIMY1_PLB cell viability assay (AID 1918979); further: nearly all actives have a fitted effect of over 35% in size
Summary of the method: as §5

[20] = Quantitative High-Throughput drug screen in 47 multiple myeloma cell lines against the NCATS MIPE library collection: MOLP8_DSMZ cell viability assay (AID 1918977); further: nearly all actives have a fitted effect of over 45% in size
Summary of the method: as §5
Potency means the concentration at half of the fitted maximal effect.

Compound | Potency [1] | Potency [2] | Potency [3] | Potency [4] | Potency [5] | Potency [6] | Potency [7] | Potency [8] | Potency [9] | Potency [10] | Potency [11] | Potency [12] | Potency [13] | Potency [14] | Potency [15] | Potency [16] | Potency [17] | Potency [18] | Potency [19] | Potency [20]
COc1cc2ncn(-c3cc(OCc4ccccc4C(F)(F)F)c(C(N)=O)s3)c2cc1OC | 18.7 µM (active) | 0.469 µM (active) | 0.296 µM (active) | 1.18 µM (active) | 16.6 µM (active) | 7.43 µM (active) | 13.2 µM (active) | 0.132 µM (active) | 0.833 µM (active) | 1.32 µM (active) | 18.7 µM (active) | 20.9 µM (active) | 7.43 µM (active) | 3.32 µM (active) | 18.7 µM (active) | 0.935 µM (active) | – | – | – | –
COc1cc2c(Oc3ccc(NC(=O)C4(C(=O)Nc5ccc(F)cc5)CC4)cc3F)ccnc2cc1OCCCN1CCOCC1 | 7.43 µM (active) | 11.8 µM (active) | 1.66 µM (active) | 7.43 µM (active) | 16.6 µM (active) | 16.6 µM (active) | – | 9.35 µM (active) | – | – | 16.6 µM (active) | 18.7 µM (active) | 2.96 µM (active) | 16.6 µM (active) | – | 16.6 µM (active) | 3.72 µM (active) | 1.87 µM (active) | 14.8 µM (active) | –
CC(C)c1cc(C(=O)N2Cc3ccc(CN4CCN(C)CC4)cc3C2)c(O)cc1O | 0.0935 µM (active) | 0.187 µM (active) | 0.0743 µM (active) | 0.118 µM (active) | 0.209 µM (active) | 5.26 µM (active) | 0.166 µM (active) | 0.132 µM (active) | 0.264 µM (active) | – | 0.235 µM (active) | 0.418 µM (active) | 0.166 µM (active) | 0.332 µM (active) | 0.418 µM (active) | – | 0.118 µM (active) | 0.187 µM (active) | 0.418 µM (active) | 0.148 µM (active)
OCCCNc1cc(-c2ccnc(Nc3cccc(Cl)c3)n2)ccn1 | 0.0187 µM (active) | 0.0526 µM (active) | 0.0526 µM (active) | 0.0264 µM (active) | 0.0935 µM (active) | 0.059 µM (active) | 0.0418 µM (active) | 0.0418 µM (active) | 0.132 µM (active) | 0.0372 µM (active) | 0.132 µM (active) | 0.166 µM (active) | 0.0296 µM (active) | 0.118 µM (active) | 0.0935 µM (active) | 0.105 µM (active) | 0.0935 µM (active) | 0.0418 µM (active) | 0.235 µM (active) | –
CCN(CC)CCCCNc1ncc2cc(-c3cc(OC)cc(OC)c3)c(NC(=O)NC(C)(C)C)nc2n1 | 9.35 µM (active) | 23.5 µM (active) | 20.9 µM (active) | 16.6 µM (active) | 20.9 µM (active) | 23.5 µM (active) | 10.5 µM (active) | 16.6 µM (active) | – | – | – | – | 11.8 µM (active) | 20.9 µM (active) | 23.5 µM (active) | 16.6 µM (active) | 16.6 µM (active) | 7.43 µM (active) | inactive | –
COc1ccc(-c2cc3c(C)nc(N)nc3n(C3CCC(OCCO)CC3)c2=O)cn1 (configuration not stated) | 0.0296 µM (active) | 0.0662 µM (active) | 0.0074 µM (active) | 0.148 µM (active) | 0.0833 µM (active) | 0.662 µM (active) | 0.0264 µM (active) | 0.0264 µM (active) | 0.059 µM (active) | – | 0.148 µM (active) | 0.0148 µM (active) | 0.0093 µM (active) | 0.0372 µM (active) | 0.0148 µM (active) | 0.0148 µM (active) | 0.372 µM (active) | 0.0264 µM (active) | 0.0833 µM (active) | 0.0372 µM (active)
O=C(Nc1ncc(-c2cc(C(F)F)nn2-c2c(Cl)cccc2Cl)s1)C1CC1 | 0.935 µM (active) | 0.264 µM (active) | 0.166 µM (active) | 0.296 µM (active) | 1.32 µM (active) | 0.469 µM (active) | 0.662 µM (active) | 0.0833 µM (active) | 1.05 µM (active) | – | 2.64 µM (active) | 2.64 µM (active) | 2.64 µM (active) | 1.48 µM (active) | 1.32 µM (active) | 1.05 µM (active) | 0.372 µM (active) | 0.469 µM (active) | 0.743 µM (active) | 2.09 µM (active)
O=C(Nc1cn[nH]c1-c1nc2ccc(CN3CCOCC3)cc2[nH]1)NC1CC1 | 1.48 µM (active) | 1.18 µM (active) | 2.09 µM (active) | 0.148 µM (active) | 1.87 µM (active) | 3.32 µM (active) | 1.87 µM (active) | 3.32 µM (active) | – | – | 4.69 µM (active) | 5.9 µM (active) | 1.18 µM (active) | 1.87 µM (active) | – | 4.69 µM (active) | – | 2.96 µM (active) | 10.5 µM (active) | 2.64 µM (active)
CN1CC[C@@H](c2c(O)cc(O)c3c(=O)cc(-c4ccccc4Cl)oc23)[C@@H](O)C1 | 0.0235 µM (active) | 0.0833 µM (active) | 0.0235 µM (active) | 0.0418 µM (active) | 0.0743 µM (active) | 0.132 µM (active) | 0.0833 µM (active) | 0.0935 µM (active) | 0.132 µM (active) | 0.0296 µM (active) | 0.105 µM (active) | 0.187 µM (active) | 0.0743 µM (active) | 0.0935 µM (active) | 0.105 µM (active) | 0.0662 µM (active) | 0.132 µM (active) | 0.0833 µM (active) | 0.187 µM (active) | 0.0526 µM (active)
